Experimental findings from article PMC8384837, “Expanding the binding specificity for RNA recognition by a PUF domain” are described below.

Common to all, as to test: yeast three-hybrid, YBZ-1, SC-Leu-His + 0.5 mM 3-AT, 4 days
Details in all cases: tags: N-Gal4 AD-HA kept; label: inside an RPR1-promoter hybrid RNA with tandem MS2 sites; ssRNA

The target of assay [1] is T1, PUM1 PUF domain R6-LFC (Homo sapiens, UniProt Q14671 828-1176, N1043L;Y1044F;Q1047C).
T1 sequence: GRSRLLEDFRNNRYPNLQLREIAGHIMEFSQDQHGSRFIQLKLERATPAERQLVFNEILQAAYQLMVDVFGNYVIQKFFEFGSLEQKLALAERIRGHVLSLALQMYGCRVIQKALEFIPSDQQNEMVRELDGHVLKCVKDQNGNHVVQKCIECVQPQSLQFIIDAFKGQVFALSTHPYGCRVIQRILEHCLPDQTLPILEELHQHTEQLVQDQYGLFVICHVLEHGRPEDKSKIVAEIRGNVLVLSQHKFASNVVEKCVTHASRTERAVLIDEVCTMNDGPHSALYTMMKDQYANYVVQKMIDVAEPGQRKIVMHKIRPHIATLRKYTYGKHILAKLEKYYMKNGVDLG
In a few lines:
(§1)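 Sequencing with Illumina followed PCR amplification of the repeat regions from transformants grown four days on SC-Leu (input) or SC-Leu-His + 0.5 mM 3-AT (selection). The transformants were strain YBZ-1 with a LexA–MS2 coat fusion and a HIS3 reporter, carrying Pumilio-1 PUF domain libraries and matching RNA elements. The interaction score is the log change in variant frequency from input to selection, computed in log2 with a pseudocount of 1 for absent variants.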

Assay [2] has as its target PUM1 PUF domain R8-KYP (Homo sapiens, UniProt Q14671 828-1176, N1122K;Q1126P). In a few lines:
as §1

The target of assay [3] is PUM1 PUF domain R4-RGY (Homo sapiens, UniProt Q14671 828-1176, N971R;H972G;Q975Y). In a few lines:
as §1

In assay [4] the target is PUM1 PUF domain R3-THE R4-TFR R7-NPG (Homo sapiens, UniProt Q14671 828-1176, C935T;R936H;Q939E;N971T;H972F;Q975R;S1079N;N1080P;E1083G). Summed up: as §1
In assay [5] the target is PUM1 PUF domain R3-KPG (Homo sapiens, UniProt Q14671 828-1176, C935K;R936P;Q939G). In a few lines:
as §1

In assay [6] the target is PUM1 PUF domain R3-DNE (Homo sapiens, UniProt Q14671 828-1176, C935D;R936N;Q939E). Summed up: as §1
Assay [7] has as its target PUM1 PUF domain R3-YRG (Homo sapiens, UniProt Q14671 828-1176, C935Y;Q939G). In a few lines:
as §1

In assay [8] the target is PUM1 PUF domain R8-KHF (Homo sapiens, UniProt Q14671 828-1176, N1122K;Y1123H;Q1126F). In a few lines:
as §1

The target in assay [9] is PUM1 PUF domain R5-RAI (Homo sapiens, UniProt Q14671 828-1176, C1007R;R1008A;Q1011I). In a few lines:
as §1

PUM1 PUF domain R5-RAI, sequence (Q14671 828-1176 C1007R/R1008A/Q1011I): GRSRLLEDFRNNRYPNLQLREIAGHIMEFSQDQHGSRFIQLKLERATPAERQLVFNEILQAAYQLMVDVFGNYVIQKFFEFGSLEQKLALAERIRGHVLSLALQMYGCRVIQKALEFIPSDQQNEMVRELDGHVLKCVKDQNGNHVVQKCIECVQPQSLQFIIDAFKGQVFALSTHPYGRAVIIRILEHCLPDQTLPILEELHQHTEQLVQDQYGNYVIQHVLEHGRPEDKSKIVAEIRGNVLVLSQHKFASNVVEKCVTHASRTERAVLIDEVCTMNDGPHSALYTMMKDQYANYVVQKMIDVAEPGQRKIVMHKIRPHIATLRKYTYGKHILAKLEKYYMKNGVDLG
PUM1 PUF domain R3-YRG, sequence (Q14671 828-1176 C935Y/Q939G): as the sequence (Q14671 828-1176 C1007R/R1008A/Q1011I) above, with C108Y, Q112G, R180C, A181R, I184Q counted along it
PUM1 PUF domain R3-DNE, sequence (Q14671 828-1176 C935D/R936N/Q939E): as the sequence (Q14671 828-1176 C1007R/R1008A/Q1011I) above, with C108D, R109N, Q112E, R180C, A181R, I184Q counted along it
PUM1 PUF domain R3-THE R4-TFR R7-NPG, sequence (Q14671 828-1176 C935T/R936H/Q939E/N971T/H972F/Q975R/S1079N/N1080P/E1083G): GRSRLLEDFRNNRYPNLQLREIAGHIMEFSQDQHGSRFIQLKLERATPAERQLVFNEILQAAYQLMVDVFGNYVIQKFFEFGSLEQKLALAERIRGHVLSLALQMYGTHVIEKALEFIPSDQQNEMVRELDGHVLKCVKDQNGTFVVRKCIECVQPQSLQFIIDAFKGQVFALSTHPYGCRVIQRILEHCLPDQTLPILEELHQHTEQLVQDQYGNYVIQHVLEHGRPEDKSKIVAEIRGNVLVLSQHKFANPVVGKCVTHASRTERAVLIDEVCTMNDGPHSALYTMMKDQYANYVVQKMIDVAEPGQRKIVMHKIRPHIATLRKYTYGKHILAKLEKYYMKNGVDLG

Regarding “GGCUAGAACUAGUGGAUCCCCCGGCGCCCGGCGGCUCGAGCCCGGGUAAGUGUAAAUAGUCUGCAUGCCGCCGGGCGCCAUGCCUGCAGGUCGACUCUAGAAAACAUG”, the binding signal was 3.09 log2 enrichment (interaction score) in [1], 4.91 log2 enrichment (interaction score) in assay [2] and 5.07 log2 enrichment (interaction score) in assay [3].

Take “GGCUAGAACUAGUGGAUCCCCCGGCGCCCGGCGGCUCGAGCCCGGGUAAGUUUACGUAGUCUGCAUGCCGCCGGGCGCCAUGCCUGCAGGUCGACUCUAGAAAACAUG”: the binding signal in [4] is 5.28 log2 enrichment (interaction score). Turning to “GGCUAGAACUAGUGGAUCCCCCGGCGCCCGGCGGCUCGAGCCCGGGUAAGUGUAAUUAGUCUGCAUGCCGCCGGGCGCCAUGCCUGCAGGUCGACUCUAGAAAACAUG”, the binding signal in [5] was 4.43 log2 enrichment (interaction score). Regarding “GGCUAGAACUAGUGGAUCCCCCGGCGCCCGGCGGCUCGAGCCCGGGUAAGUGUAAGUAGUCUGCAUGCCGCCGGGCGCCAUGCCUGCAGGUCGACUCUAGAAAACAUG”, the binding signal in [6] was 3.35 log2 enrichment (interaction score); in [7], 3.84 log2 enrichment (interaction score). With “GGCUAGAACUAGUGGAUCCCCCGGCGCCCGGCGGCUCGAGCCCGGGUAAGGGUAAAUAGUCUGCAUGCCGCCGGGCGCCAUGCCUGCAGGUCGACUCUAGAAAACAUG”, the binding signal in [8] was 2.25 log2 enrichment (interaction score). As to “GGCUAGAACUAGUGGAUCCCCCGGCGCCCGGCGGCUCGAGCCCGGGUAAGUGUUAAUAGUCUGCAUGCCGCCGGGCGCCAUGCCUGCAGGUCGACUCUAGAAAACAUG”, in assay [9], the binding signal is 2.49 log2 enrichment (interaction score).

With “GGCUAGAACUAGUGGAUCCCCCGGCGCCCGGCGGCUCGAGCCCGGGUAAGUGUCAAUAGUCUGCAUGCCGCCGGGCGCCAUGCCUGCAGGUCGACUCUAGAAAACAUG”, the binding signal in [9] was 0.78 log2 enrichment (interaction score).
